Reference: PubChem BioAssay
The source made the active and inactive calls.

Experiment: growth of efflux-deficient E. coli DRC39 – strain DRC39, OD650, 24 h, E. coli filamentation inducers, primary screen (AID 1178);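 note: growth measured as culture turbidity by optical density at 650 nm; test concentration not given here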
Conditions: E. coli DRC39 acrAB, higher = more signal, called active from +8 up or from −8 down

z-score, inactive:
COC(=O)[C@@]1(Cc2ccc(F)cc2)[C@H]2c3cc(C(=O)N4CCCC4)n(Cc4ccc(S(C)(=O)=O)cc4)c3C[C@H]2CN1C(=O)c1ccccc1 -1.12
CO[C@H]1O[C@H](CO)[C@@H](OC(=O)Nc2ccc(C(F)(F)F)cc2)[C@H](OC(=O)Nc2ccc3c(c2)OCO3)[C@@H]1OC(=O)Nc1ccc2c(c1)OCO2 1.53
O=C1O[C@@H](c2ccccc2)[C@@H](c2ccccc2)N2[C@@H](c3ccccc3OCCO)[C@]3(C(=O)Nc4ccccc43)[C@@H](C(=O)Nc3nc4ccccc4s3)[C@H]12 -0.986
Cc1ccc(S[C@]2(C(=O)NCCCN(C)C)CC(=O)N(Cc3cc(C(F)(F)F)cc(C(F)(F)F)c3)[C@@H]2c2ccc(CO)cc2I)cc1 0.392
O=C1c2ccccc2[C@](Cc2ccccc2I)(C(=O)NCC(F)(F)F)[C@H](c2ccc(CO)cc2)N1Cc1ccccc1Cl 0.489
O=C(NCCN1CCOCC1)[C@@H]1c2ccccc2C(=O)N(C2CCCCC2)[C@H]1c1ccc(CO)cc1 -0.424
CC#CC(=O)Oc1ccccc1C=CC(=O)OCC 0.23
COC(=O)[C@@]1(CCS(=O)(=O)c2ccccc2)N=C(c2ccc(OCCCO)cc2)O[C@H]1c1ccccc1CN=[N+]=[N-] 0.163
C=CC1(C(=O)OC)CC=C(C(=O)OC)CC1 (stereo not given) -0.233
CC(C)C(CO)N1C(=O)[C@@H]2C3C(=O)OCCC/C=C\[C@H]3OC23C=CCN(CCN2CCOCC2)C(=O)[C@@H]13 (stereo not given in full) 1.01
